Source: ChEMBL document CHEMBL1961873, “Compounds: GSK PKIS; Assays: Nanosyn kinase panel” (2012)
Several values for one entry are separate records, joined by “and”; a condition that tells them apart may be missing. Equal entries are not always repeated.

Tests used:
[1] = biological target: Rho-associated protein kinase 1 (Homo sapiens) (UniProt Q13464); details: at 1 µM;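 also: reported values are mean percent inhibition of ROCK1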
[2] = biological target: Rho-associated protein kinase 2 (Homo sapiens) (UniProt O75116); details: at 0.1 µM
[3] = biological target: Rho-associated protein kinase 2 (Homo sapiens) (UniProt O75116); details: at 1 µM
[4] = biological target: Ribosomal protein S6 kinase alpha-1 (Homo sapiens) (UniProt Q15418); details: at 0.1 µM
Sequence of Ribosomal protein S6 kinase alpha-1 (Homo sapiens) (Q15418 whole entry): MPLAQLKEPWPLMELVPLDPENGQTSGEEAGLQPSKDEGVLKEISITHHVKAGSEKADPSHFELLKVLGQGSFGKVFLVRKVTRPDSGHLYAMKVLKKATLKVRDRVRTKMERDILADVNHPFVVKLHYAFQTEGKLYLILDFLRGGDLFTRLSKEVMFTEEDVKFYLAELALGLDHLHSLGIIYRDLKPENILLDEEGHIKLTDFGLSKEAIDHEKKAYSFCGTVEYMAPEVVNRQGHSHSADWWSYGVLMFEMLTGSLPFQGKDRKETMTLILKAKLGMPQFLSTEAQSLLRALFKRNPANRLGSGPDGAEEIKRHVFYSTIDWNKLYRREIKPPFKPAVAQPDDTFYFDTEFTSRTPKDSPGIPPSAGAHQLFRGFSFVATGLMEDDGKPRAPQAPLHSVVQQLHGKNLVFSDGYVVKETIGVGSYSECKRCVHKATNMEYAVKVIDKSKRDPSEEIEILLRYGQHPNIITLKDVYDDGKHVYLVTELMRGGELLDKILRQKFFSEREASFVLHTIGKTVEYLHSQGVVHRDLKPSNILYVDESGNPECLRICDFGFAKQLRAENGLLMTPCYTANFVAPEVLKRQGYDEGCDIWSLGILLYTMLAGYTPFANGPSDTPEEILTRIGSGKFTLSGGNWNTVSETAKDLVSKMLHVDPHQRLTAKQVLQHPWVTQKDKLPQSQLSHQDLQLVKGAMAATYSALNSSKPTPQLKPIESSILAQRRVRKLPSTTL

[5] = biological target: Ribosomal protein S6 kinase alpha-1 (Homo sapiens) (UniProt Q15418); details: at 1 µM
[6] = biological target: Ribosomal protein S6 kinase alpha-3 (Homo sapiens) (UniProt P51812); details: at 0.1 µM
Sequence of Ribosomal protein S6 kinase alpha-3 (Homo sapiens) (P51812 whole entry): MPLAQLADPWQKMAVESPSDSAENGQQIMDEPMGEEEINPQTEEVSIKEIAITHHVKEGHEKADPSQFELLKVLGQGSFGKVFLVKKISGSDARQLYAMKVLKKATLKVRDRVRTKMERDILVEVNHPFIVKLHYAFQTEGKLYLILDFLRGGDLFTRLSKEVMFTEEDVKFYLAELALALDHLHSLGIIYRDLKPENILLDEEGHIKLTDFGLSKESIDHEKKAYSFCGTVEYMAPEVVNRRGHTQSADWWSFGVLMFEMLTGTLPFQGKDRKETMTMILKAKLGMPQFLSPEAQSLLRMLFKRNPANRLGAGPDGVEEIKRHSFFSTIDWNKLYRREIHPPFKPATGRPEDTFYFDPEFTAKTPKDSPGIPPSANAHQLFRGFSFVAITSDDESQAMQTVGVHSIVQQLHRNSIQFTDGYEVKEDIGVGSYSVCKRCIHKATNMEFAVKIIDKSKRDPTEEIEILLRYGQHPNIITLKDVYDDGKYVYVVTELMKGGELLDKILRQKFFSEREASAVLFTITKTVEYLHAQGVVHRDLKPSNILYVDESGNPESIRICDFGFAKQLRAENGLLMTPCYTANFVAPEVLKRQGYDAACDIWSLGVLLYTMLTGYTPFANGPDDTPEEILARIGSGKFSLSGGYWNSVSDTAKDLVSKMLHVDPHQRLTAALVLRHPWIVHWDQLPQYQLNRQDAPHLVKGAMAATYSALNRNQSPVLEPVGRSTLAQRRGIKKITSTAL

[7] = biological target: Ribosomal protein S6 kinase alpha-3 (Homo sapiens) (UniProt P51812); details: at 1 µM
[8] = biological target: Ribosomal protein S6 kinase alpha-2 (Homo sapiens) (UniProt Q15349); details: at 0.1 µM
Sequence of Ribosomal protein S6 kinase alpha-2 (Homo sapiens) (Q15349 whole entry): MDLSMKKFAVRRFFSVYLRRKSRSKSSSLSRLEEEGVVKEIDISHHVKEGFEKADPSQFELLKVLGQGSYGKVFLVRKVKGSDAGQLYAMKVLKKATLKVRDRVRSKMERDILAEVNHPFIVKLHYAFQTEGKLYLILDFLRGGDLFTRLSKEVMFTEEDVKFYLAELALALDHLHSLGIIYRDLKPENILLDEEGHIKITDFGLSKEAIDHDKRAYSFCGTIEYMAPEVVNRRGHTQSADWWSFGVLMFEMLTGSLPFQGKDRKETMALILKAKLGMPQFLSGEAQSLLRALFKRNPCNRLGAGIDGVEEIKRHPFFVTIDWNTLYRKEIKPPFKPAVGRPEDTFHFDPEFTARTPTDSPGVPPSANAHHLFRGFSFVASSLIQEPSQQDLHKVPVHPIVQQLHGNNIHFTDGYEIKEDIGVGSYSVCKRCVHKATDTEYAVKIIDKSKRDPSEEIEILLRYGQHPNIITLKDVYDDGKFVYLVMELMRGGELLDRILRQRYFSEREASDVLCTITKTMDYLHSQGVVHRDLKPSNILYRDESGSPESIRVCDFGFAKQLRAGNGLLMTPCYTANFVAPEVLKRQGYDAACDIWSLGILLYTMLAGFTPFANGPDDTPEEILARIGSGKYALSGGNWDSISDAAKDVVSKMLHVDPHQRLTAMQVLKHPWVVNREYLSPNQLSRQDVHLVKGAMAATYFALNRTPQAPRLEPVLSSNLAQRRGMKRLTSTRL

[9] = biological target: Ribosomal protein S6 kinase alpha-2 (Homo sapiens) (UniProt Q15349); details: at 1 µM
[10] = biological target: Ribosomal protein S6 kinase alpha-6 (Homo sapiens) (UniProt Q9UK32); details: at 0.1 µM;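 also: reported value is the mean inhibition of RSK4, from the GSK PKIS kinase inhibitor screen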
Sequence of Ribosomal protein S6 kinase alpha-6 (Homo sapiens) (Q9UK32 whole entry): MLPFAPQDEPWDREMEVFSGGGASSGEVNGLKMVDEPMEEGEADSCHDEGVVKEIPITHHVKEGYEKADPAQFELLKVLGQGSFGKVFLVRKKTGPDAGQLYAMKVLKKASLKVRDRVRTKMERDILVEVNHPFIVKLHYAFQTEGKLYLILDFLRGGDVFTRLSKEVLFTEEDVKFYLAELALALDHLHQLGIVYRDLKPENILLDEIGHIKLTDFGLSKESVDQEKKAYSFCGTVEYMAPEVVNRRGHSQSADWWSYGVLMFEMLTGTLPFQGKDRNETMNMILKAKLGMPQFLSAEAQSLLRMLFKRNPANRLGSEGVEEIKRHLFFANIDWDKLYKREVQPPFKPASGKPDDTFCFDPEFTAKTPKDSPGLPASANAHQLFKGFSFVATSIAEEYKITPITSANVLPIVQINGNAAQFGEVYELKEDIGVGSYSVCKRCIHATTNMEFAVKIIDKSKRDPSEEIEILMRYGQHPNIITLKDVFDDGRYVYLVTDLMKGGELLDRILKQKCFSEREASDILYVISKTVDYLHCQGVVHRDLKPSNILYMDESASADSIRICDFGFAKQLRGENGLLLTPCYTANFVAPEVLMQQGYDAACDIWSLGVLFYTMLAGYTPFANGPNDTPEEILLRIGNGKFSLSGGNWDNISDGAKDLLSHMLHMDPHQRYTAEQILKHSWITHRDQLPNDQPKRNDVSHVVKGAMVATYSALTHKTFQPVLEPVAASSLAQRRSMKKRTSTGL

Sequence of Rho-associated protein kinase 1 (Homo sapiens) (Q13464 2-1354 limits assumed): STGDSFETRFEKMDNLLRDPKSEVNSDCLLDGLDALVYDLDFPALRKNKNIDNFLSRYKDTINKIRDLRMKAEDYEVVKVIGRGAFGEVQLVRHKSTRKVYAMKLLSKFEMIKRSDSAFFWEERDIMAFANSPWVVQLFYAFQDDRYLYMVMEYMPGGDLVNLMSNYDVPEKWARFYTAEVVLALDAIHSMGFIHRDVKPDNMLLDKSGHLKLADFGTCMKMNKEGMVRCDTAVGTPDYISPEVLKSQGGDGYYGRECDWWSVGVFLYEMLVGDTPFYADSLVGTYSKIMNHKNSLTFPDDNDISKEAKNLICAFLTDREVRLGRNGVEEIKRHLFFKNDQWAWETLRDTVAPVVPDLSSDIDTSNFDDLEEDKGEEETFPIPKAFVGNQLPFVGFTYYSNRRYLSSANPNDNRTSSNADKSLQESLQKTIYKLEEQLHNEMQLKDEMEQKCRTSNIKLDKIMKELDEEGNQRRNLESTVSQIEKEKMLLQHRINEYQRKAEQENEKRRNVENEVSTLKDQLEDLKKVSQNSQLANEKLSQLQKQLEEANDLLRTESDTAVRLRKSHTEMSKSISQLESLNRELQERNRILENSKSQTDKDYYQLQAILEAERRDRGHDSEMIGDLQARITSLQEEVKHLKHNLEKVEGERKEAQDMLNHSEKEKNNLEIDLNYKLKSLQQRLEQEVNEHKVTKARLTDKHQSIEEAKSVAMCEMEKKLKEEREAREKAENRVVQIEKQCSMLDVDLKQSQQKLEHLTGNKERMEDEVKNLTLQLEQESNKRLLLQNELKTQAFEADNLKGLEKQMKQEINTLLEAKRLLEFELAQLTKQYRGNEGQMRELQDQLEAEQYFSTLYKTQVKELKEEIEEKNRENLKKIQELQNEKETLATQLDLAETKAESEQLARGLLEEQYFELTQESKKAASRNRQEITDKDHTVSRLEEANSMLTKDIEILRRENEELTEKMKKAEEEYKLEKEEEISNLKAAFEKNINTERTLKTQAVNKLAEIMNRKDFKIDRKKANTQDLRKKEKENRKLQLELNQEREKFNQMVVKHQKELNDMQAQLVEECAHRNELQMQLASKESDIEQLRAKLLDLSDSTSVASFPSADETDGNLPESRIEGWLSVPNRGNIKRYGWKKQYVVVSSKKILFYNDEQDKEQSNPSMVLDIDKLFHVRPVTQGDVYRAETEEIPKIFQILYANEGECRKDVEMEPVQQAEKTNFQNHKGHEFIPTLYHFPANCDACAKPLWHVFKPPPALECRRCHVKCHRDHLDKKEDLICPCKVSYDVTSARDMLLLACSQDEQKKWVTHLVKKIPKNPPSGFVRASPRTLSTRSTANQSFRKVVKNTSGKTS

CN1CCC(C(=O)Nc2n[nH]c3nc(-c4ccc(O)cc4)c(Br)cc23)CC1
inhibition [1]: 2.13% and -0.83% | inhibition [2]: 3.65% and -0.14% | inhibition [3]: 7.61% and 0.92% | inhibition [4]: 2.66% and 0.77% | inhibition [5]: 5.58% and 0.84% | inhibition [6]: 2.78% and 0.04% | inhibition [7]: 6.6% and 1.92% | inhibition [8]: 3.56% and 2.99% | inhibition [9]: 7.9% and 6.17% | inhibition [10]: 2.77% and 0.98%

CS(=O)(=O)Nc1ccc(-c2ccc3c(NC(=O)C4CC4)n[nH]c3c2)cc1
inhibition [1]: 1.98% | inhibition [2]: 0.25% | inhibition [3]: -0.32% | inhibition [4]: 1.25% | inhibition [5]: 1.36% | inhibition [6]: 0.62% | inhibition [7]: 0.96% | inhibition [8]: 0.73% | inhibition [9]: 3.79% | inhibition [10]: 1.37%

CN(c1ccc(NC(=O)NCCN2CCOCC2)cc1)c1ccnc(Nc2ccc(CS(C)(=O)=O)cc2)n1
inhibition [1]: 8.01% | inhibition [2]: 4.87% | inhibition [3]: 18.1% | inhibition [4]: 1.1% | inhibition [5]: 3.56% | inhibition [6]: 2.14% | inhibition [7]: 2.69% | inhibition [8]: 1.38% | inhibition [9]: 2.28% | inhibition [10]: 1.79%

CCS(=O)(=O)c1ccc(OC)c(Nc2ncc(-c3cccc(C(C)=O)c3)o2)c1
inhibition [1]: 2.14% | inhibition [2]: 1.98% | inhibition [3]: 6.73% | inhibition [4]: 2.43% | inhibition [5]: 5.75% | inhibition [6]: 1.27% | inhibition [7]: 3.54% | inhibition [8]: 0.6% | inhibition [9]: 3.67% | inhibition [10]: 1%

NS(=O)(=O)c1ccc(N/N=C2\C(=O)Nc3ccc(C(=O)NCc4ccncc4)cc32)cc1
inhibition [1]: 5.11% | inhibition [2]: 4.18% | inhibition [3]: 15.1% | inhibition [4]: 1.77% | inhibition [5]: 7.98% | inhibition [6]: 2.2% | inhibition [7]: 6.7% | inhibition [8]: 1.92% | inhibition [9]: 7.63% | inhibition [10]: 3.7%

Cc1nnc(-c2cccc(-c3ccc(C(=O)NCC4CC4)cc3)c2)o1
inhibition [1]: 2.23% | inhibition [2]: 3.74% | inhibition [3]: 6.19% | inhibition [4]: 2.8% | inhibition [5]: 4.92% | inhibition [6]: 1.25% | inhibition [7]: 1.76% | inhibition [8]: 3.01% | inhibition [9]: 2.85% | inhibition [10]: 2.12%

c1ccc(-c2n[nH]cc2-c2ccnc(-c3ccc(OCCn4ccnc4)cc3)c2)nc1
inhibition [1]: 5.6% | inhibition [2]: 5.64% | inhibition [3]: 7.73% | inhibition [4]: 0.66% | inhibition [5]: 4.31% | inhibition [6]: 0.64% | inhibition [7]: 3.85% | inhibition [8]: 1.32% | inhibition [9]: 1.36% | inhibition [10]: 0.75%

O=C(O[C@H]1CN[C@H](C#Cc2cc3ncnc(Nc4ccc5c(ccn5Cc5cc(F)ccc5F)c4)c3s2)C1)N1CCOCC1
inhibition [1]: 3.4% | inhibition [2]: 2.86% | inhibition [3]: 5.23% | inhibition [4]: 1.53% | inhibition [5]: 1.62% | inhibition [6]: 0.96% | inhibition [7]: 0.89% | inhibition [8]: 3.56% | inhibition [9]: 2.57% | inhibition [10]: 1.53%

COc1ccccc1-c1cc(/C=C2\C(=O)Nc3ncc(Br)cc32)cc(Br)c1O
inhibition [1]: 2.31% | inhibition [2]: 1.89% | inhibition [3]: 2.15% | inhibition [4]: 0.44% | inhibition [5]: 0.08% | inhibition [6]: 0.16% | inhibition [7]: 1.15% | inhibition [8]: 1.52% | inhibition [9]: 3.85% | inhibition [10]: -0.23%

COc1c(C(N)=O)cc(-c2ccc(Cl)cc2)cc1-c1ccc(S(N)(=O)=O)cc1
inhibition [1]: 3.19% | inhibition [2]: 2.99% | inhibition [3]: 5.06% | inhibition [4]: 1.96% | inhibition [5]: 2.12% | inhibition [6]: 1.72% | inhibition [7]: 2.53% | inhibition [8]: 2.4% | inhibition [9]: 2.98% | inhibition [10]: 2.25%

CC(C)c1ccc(-c2cc(-c3c[nH]nc3-c3ccccn3)ccn2)cc1
inhibition [1]: 1.96% | inhibition [2]: 0.45% | inhibition [3]: 1.63% | inhibition [4]: -0.37% | inhibition [5]: 1.19% | inhibition [6]: -0.1% | inhibition [7]: 0.24% | inhibition [8]: 1.17% | inhibition [9]: 1.83% | inhibition [10]: 0.05%

Cc1ccc(-c2cc3c(NC(=O)C4CC4)ncnc3o2)cc1
inhibition [1]: 2.27% | inhibition [2]: 2.81% | inhibition [3]: 1.43% | inhibition [4]: 2.52% | inhibition [5]: 4.28% | inhibition [6]: 1.27% | inhibition [7]: 2.17% | inhibition [8]: 2.35% | inhibition [9]: 2.3% | inhibition [10]: 0.9%

N#Cc1ccc2c(-c3ccnc(NC4CC4)n3)c(-c3ccc(F)cc3)nn2c1
inhibition [1]: 0.26% | inhibition [2]: 0.99% | inhibition [3]: 0.79% | inhibition [4]: 0.57% | inhibition [5]: 0.36% | inhibition [6]: 0.08% | inhibition [7]: 0.42% | inhibition [8]: 1.03% | inhibition [9]: 1.48% | inhibition [10]: 1.23%

COc1cc2c(cc1Nc1nc(Nc3cccc(F)c3C(N)=O)c3cc[nH]c3n1)N(C(=O)CN1CCN(C(C)C)CC1)CC2
inhibition [1]: 0.34% | inhibition [2]: 0.62% | inhibition [3]: 2.82% | inhibition [4]: 4.37% | inhibition [5]: 20.1% | inhibition [6]: 2.2% | inhibition [7]: 10.3% | inhibition [8]: 1.68% | inhibition [9]: 2.89% | inhibition [10]: 3.57%

Cc1cc(O)cc(C)c1/C=C/c1cncc(C(=O)OC(C)(C)C)c1
inhibition [1]: 2.78% | inhibition [2]: 4.67% | inhibition [3]: 3.55% | inhibition [4]: 0.74% | inhibition [5]: 1.77% | inhibition [6]: 1.52% | inhibition [7]: 1.88% | inhibition [8]: 1.57% | inhibition [9]: 1.41% | inhibition [10]: 0.33%
